Laboratory results from PubChem BioAssay AID1224858 (National Center for Advancing Translational Sciences (NCATS), 2016).
Results filed as inconclusive are left out. Calls of active or inactive are those of the source. Calls follow the shape of the dose curve; as a rule, active = well fitted inhibition curve with a large enough effect; inconclusive = small, poorly fitted or top-dose-only effect; inactive = no such curve, though single readings can be large or run the other way.

Test: Confirmation assay for measurement of the activity of small molecule inhibitors on Zika virus induced Caspase-3 activity in human astrocytes
Details: ZIKV-induced caspase-3/7 luminescence, 6 h; series mostly up to 46.1 µM; activity, negative = inhibition: at the top concentration
Source text: National Center for Advancing Translational Sciences [NCATS] Johns Hopkins University School of Medicine Florida State University Assay Overview: Increase in the Caspase-3 activity indicates an activation of apoptosis cell death pathway caused by Zika virus infection in certain types of neuronal cells including human neural progenitor cells (hNPCs), astrocytes, and astrocytoma cell line (SNB-19). This cell-based caspase-3 activity assay measures the increased caspase-3 activity in the human astrocytes after a 6-hour Zika virus infection with a luminescence readout. A decrease in the luminescence signal in this assay by small molecule treatment indicates an inhibitory effect of that small molecule on the Zika virus induced caspase-3 activity that may correlate with its effect on reduction of Zika virus caused cell death.
Assay Protocol Summary: The medium for astrocytes contains AM basal medium (ScienCell, Cat.# 1801), AGS (ScienCell, Cat.# 1801), 10% FBS, and 1% Pen/Strep. A Caspase-Glo 3/7 assay kit (catalog number G8092; Promega, Madison, WI) was used to detect caspase-3 activity induced by Zika virus infection in human cells. The reagent mixture was reconstituted as described in the protocol from the manufacturer. Polystyrene tissue culture treated and PDL coated white plates were obtained from Greiner Bio-One (Monroe, NC). Cells were seeded in 384- or 1536-well assay plates and cultured at 37 C with 5% CO2 for 16 to 20 hours. The typical cell seeding density in the 1536-well plate assay is 350 cells/well in 3 ul medium for astrocytes in tissue culture treated plates. Compounds were added to cells and incubated for one hour before addition of ZIKV solution to cells (2 FFU/cell). After incubation at 37 C with 5% CO2 for 6 hours, the reagent mixture of Caspase-Glo 3/7 assay kit was added to each well, followed by incubation at room temperature for 30 minutes. The luminescence intensity of the assay plates was measured using a ViewLux plate reader (PerkinElmer). Data were normalized by using the cell-containing wells without ZIKV as a negative control (0% induction of caspase 3/7 activity) and wells containing ZIKV infected cells (Caspase-3 activity induced) as a positive control (100% induction of caspase 3 activity). The percentage inhibitions of the increased Caspase-3 activity by small molecule inhibitors were then calculated.

SMILES	activity, negative = inhibition	Potency
Oc1ccc([C@H]2CNCc3c2ccc(O)c3O)cc1O	-21.6% (inactive)	–
CC(C)[C@H]1C(=O)N[C@H](CO)Cc2c[nH]c3cccc(c23)N1C	-6.86% (inactive)	–
COP(=S)(OC)SCN1C(=O)c2ccccc2C1=O	11.5% (inactive)	–
O=C(Nc1ccc(Br)cc1)c1cc(Br)cc(Br)c1O	–	6.15 µM (active)
O=C1CCC[C@@H]2[C@H]3CCCN4CCC[C@@H](CN12)[C@@H]34	-2.18% (inactive)	–
O=c1c2ccccc2[se]n1-c1ccccc1	–	7.74 µM (active)
CC(C)[N+](C)(CCC(C(N)=O)(c1ccccc1)c1ccccc1)C(C)C	3.8% (inactive)	–
COC1(CS(=O)c2ccccc2)CCN(CCc2c[nH]c3ccc(F)cc23)CC1 (stereo not drawn)	21.6% (inactive)	–
Cc1ccc([N+](=O)[O-])[c]2c1[O][Hg]2	–	7.74 µM (active)
O=C1C=CC[C@@H]2[C@H]3CCCN4CCC[C@@H](CN12)[C@@H]34	6.06% (inactive)	–
CC(C)N[C@@H]1CCn2c(=O)[nH]c3cccc(c32)[C@@H]1O	-6.93% (inactive)	–
O=S(=O)(CC1CS1)c1ccc(Oc2ccccc2)cc1 (stereo not drawn)	-16.3% (inactive)	–
CC(O)CN1CCN(CC(=O)[O-])CCN(CC(=O)[O-])CCN(CC(=O)[O-])CC1.[Gd+3] (stereo not drawn)	16.8% (inactive)	–
